# Experimental data: PubChem BioAssay
# Active and inactive are the calls of the source. Unless noted, how the calls were made is not given here.
# Experiments:
# [1] = tested on: Wnt5a (protein binding on small-molecule microarray); assay: small molecules binding Wnt5a protein – biophysical, small-molecule microarray, 635/667 nm fluorescence, primary screen (AID 1142); details: 635 nm fluorescence, higher = more signal;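 further: fluorescence read at 667 nm with signal to noise per printed feature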
# [2] = ATP-based viability of Huh7 replicon cells – cell-based, CellTiter-Glo luminescence, basal, 48 h, cytotoxicity control for HCV replication inhibitor project, primary screen (AID 1143); details: higher = more signal, called active from +8 up or from −8 down;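 further: Huh7 hepatoma cells carrying a hepatitis C replication reporter with no stimulus; test concentration not given here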
# [3] = Pseudomonas biofilm growth suppression – PAO1 strain, BacTiter-Glo luminescence, LB-PBS, primary screen (AID 1144); details: P. aeruginosa PAO1 biofilm, 12 h, higher = more signal
# [4] = basal CRE-LacZ reporter activity in PC12 – cell-based, unstimulated, primary screen (AID 1145); details: no forskolin, luminescence, 4.5 h, higher = more signal, called active from +8 up or from −8 down
# [5] = forskolin-driven CRE-LacZ activity in PC12 – cell-based, CRE-LacZ reporter, forskolin-stimulated, primary screen (AID 1146); details: luminescence, 4.5 h, higher = more signal, called active from +8 up or from −8 down;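 further: PC12 cells with 6xCRE LacZ reporter stimulated by forskolin 10 µM; beta-galactosidase reporter signal reflecting CREB driven transcription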
# [6] = target: Streptavidin (Streptomyces avidinii) (UniProt P22629); assay: compounds binding control protein streptavidin – biophysical, small-molecule microarray, 635/667 nm fluorescence, artefact control for SMM compound annotation, primary screen (AID 1147); details: higher = more signal;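 further: signal reflects streptavidin binding to arrayed compounds as a control protein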
# Sequence of Streptavidin (Streptomyces avidinii) (P22629 whole entry, looked up): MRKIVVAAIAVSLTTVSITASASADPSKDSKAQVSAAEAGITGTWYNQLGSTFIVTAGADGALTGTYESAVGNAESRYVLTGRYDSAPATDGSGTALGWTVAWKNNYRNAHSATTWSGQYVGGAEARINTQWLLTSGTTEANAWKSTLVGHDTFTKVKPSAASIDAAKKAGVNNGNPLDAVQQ
# [7] = probe aInhba binding on compound microarray – biochemical, small-molecule microarray, 635/667 nm fluorescence, primary screen (AID 1148); details: higher = more signal;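 further: score merges 667nm spot fluorescence with signal-to-noise for antibody binding to printed compounds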
# Torsin-1A (Homo sapiens) [8] = target: Torsin-1A (Homo sapiens) (UniProt O14656); assay: TOR1A wild-type binding on microarray – cell lysate, small-molecule microarray, lysate, 635/667 nm, primary screen (AID 1149); details: COS7 hTOR1A-WT lysate, 635 nm fluorescence, higher = more signal
# Sequence of Torsin-1A (Homo sapiens) (O14656 whole entry, looked up): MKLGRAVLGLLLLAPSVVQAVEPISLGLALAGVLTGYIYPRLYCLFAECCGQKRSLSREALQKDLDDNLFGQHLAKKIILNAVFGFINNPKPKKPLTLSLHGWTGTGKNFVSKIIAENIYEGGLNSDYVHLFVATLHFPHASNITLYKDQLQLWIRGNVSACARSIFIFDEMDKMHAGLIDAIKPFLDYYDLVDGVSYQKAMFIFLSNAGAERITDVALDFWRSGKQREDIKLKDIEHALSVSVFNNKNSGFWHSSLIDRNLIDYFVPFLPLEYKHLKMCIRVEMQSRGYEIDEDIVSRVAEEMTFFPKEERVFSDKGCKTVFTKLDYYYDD
# Torsin-1A (Homo sapiens) [9] = target: Torsin-1A (Homo sapiens) (UniProt O14656); assay: torsin A mutant lysate binding on microarrays – cell lysate, small-molecule microarray, COS7 lysate, 635/667 nm fluorescence, primary screen (AID 1150); details: COS7 hTOR1A mutant lysate, 635 nm fluorescence, higher = more signal;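 further: score pools 667 nm emission and signal to noise measuring lysate protein binding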
# [10] = tested on: Sonic hedgehog protein (Shh); assay: Sonic hedgehog microarray binding compounds – biochemical, small-molecule microarray, 635/667 nm fluorescence, primary screen (AID 1151); details: 635 nm fluorescence, higher = more signal;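 further: Shh protein binding to compounds spotted on small-molecule microarray slides; score combines spot fluorescence intensity with signal-to-noise across triplicate slides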
# [11] = optical density shifts of acrAB sulA E. coli – strain DRC41, OD650, 48 h, E. coli filamentation inducer project, primary screen (AID 1152); details: higher = more signal, called active from +8 up or from −8 down;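 further: E. coli MC1000 strain DRC41 lacking acrAB efflux pump and sulA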
# [12] = probe aLefty1 binding on compound microarray – biochemical, small-molecule microarray, 635/667 nm fluorescence, primary screen (AID 1153); details: higher = more signal;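 further: score merges spot fluorescence with signal-to-noise ratio from the scanned slide images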
# [13] = plasmodial surface anion channel blockers, osmotic lysis – cell-based, P. falciparum Indochina, OD700, 1 h, primary screen (AID 1154); details: P. falciparum Indochina infected RBC osmotic lysis, higher = more signal, called active from +8 up or from −8 down
# [14] = plasmodial surface anion channel blockers, osmotic lysis – cell-based, P. falciparum Indochina, OD700, 2 h, primary screen (AID 1155);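 further: lysis reports solute entry through the parasite surface anion channel PSAC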; details: P. falciparum Indochina infected erythrocytes, higher = more signal, called active from +8 up or from −8 down
# [15] = changes in parasitized red cell lysis, either direction – P. falciparum Indochina, OD700, 3 h, PSAC antagonist project, primary screen (AID 1156); details: P. falciparum-infected erythrocytes, osmotic lysis, higher = more signal, called active from +8 up or from −8 down
# [16] = plasmodial surface anion channel blockers, osmotic lysis – cell-based, P. falciparum Indochina, OD700, 18 h, primary screen (AID 1157); details: P. falciparum Indochina infected erythrocytes, osmotic lysis OD700, 18 h; higher = more signal, called active from +8 up or from −8 down
# [17] = S6 kinase pathway phospho-S6 level changes – cell-based, A549, cytoblot, luminescence, serum-stimulated, primary screen (AID 1158); details: 5 h, higher = more signal;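 further: serum-stimulated A549 lung adenocarcinoma cells; signal is phosphorylated S6 detected by cytoblot immunostaining with HRP secondary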
# [18] = target: NADPH oxidase 2 (Homo sapiens) (UniProt P04839); assay: compounds shifting NOX2 Amplex Red fluorescence – cell-based, HEK293-NOX2, PMA-stimulated, NOX inhibitor project, primary screen (AID 1159); details: 45 min, higher = more signal, called active from +8 up or from −8 down; further: test concentration not given here
# Sequence of NADPH oxidase 2 (Homo sapiens) (P04839 whole entry, looked up): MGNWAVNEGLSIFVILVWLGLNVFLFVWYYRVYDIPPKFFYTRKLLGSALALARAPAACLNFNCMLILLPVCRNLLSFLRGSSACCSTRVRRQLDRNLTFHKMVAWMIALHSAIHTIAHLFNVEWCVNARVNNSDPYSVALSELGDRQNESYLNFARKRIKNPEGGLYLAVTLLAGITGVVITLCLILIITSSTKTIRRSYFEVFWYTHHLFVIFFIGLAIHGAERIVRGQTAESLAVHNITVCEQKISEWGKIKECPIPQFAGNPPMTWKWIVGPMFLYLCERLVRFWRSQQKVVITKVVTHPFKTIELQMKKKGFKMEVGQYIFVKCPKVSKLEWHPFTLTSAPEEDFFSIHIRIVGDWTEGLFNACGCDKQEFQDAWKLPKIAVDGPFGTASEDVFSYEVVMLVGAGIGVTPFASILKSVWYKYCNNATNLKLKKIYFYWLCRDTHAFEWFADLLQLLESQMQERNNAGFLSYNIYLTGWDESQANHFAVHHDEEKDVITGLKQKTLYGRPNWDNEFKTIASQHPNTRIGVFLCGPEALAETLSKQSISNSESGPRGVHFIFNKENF
# [19] = target: NADPH oxidase 4 (Homo sapiens) (UniProt Q9NPH5); assay: compounds shifting NOX4 Amplex Red fluorescence – cell-based, HEK293-NOX4, tetracycline-induced, NOX inhibitor project, primary screen (AID 1160); details: HEK293-NOX4, Amplex Red H2O2 fluorescence, 45 min; higher = more signal, called active from +8 up or from −8 down
# Sequence of NADPH oxidase 4 (Homo sapiens) (Q9NPH5 whole entry, looked up): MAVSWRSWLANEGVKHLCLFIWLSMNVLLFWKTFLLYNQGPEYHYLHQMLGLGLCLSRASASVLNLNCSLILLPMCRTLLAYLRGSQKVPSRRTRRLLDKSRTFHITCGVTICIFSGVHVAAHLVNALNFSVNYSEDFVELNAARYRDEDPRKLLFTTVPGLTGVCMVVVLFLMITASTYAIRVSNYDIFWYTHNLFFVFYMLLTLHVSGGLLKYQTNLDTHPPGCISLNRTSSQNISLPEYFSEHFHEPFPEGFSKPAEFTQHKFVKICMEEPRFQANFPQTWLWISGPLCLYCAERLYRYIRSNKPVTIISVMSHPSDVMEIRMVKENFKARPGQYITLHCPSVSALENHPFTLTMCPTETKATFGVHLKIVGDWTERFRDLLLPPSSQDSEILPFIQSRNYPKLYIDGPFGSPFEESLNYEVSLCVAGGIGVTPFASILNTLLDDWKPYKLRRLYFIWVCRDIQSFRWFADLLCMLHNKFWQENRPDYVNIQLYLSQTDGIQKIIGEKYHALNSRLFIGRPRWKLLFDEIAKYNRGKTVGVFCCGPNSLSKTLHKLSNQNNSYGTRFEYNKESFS
# [20] = target: NADPH oxidase 5 (Homo sapiens) (UniProt Q96PH1); assay: compounds shifting NOX5 Amplex Red fluorescence – cell-based, HEK293-NOX5, NOX inhibitor project, primary screen (AID 1161); details: HEK293-NOX5, ionomycin, 45 min, higher = more signal
# Sequence of NADPH oxidase 5 (Homo sapiens) (Q96PH1 whole entry, looked up): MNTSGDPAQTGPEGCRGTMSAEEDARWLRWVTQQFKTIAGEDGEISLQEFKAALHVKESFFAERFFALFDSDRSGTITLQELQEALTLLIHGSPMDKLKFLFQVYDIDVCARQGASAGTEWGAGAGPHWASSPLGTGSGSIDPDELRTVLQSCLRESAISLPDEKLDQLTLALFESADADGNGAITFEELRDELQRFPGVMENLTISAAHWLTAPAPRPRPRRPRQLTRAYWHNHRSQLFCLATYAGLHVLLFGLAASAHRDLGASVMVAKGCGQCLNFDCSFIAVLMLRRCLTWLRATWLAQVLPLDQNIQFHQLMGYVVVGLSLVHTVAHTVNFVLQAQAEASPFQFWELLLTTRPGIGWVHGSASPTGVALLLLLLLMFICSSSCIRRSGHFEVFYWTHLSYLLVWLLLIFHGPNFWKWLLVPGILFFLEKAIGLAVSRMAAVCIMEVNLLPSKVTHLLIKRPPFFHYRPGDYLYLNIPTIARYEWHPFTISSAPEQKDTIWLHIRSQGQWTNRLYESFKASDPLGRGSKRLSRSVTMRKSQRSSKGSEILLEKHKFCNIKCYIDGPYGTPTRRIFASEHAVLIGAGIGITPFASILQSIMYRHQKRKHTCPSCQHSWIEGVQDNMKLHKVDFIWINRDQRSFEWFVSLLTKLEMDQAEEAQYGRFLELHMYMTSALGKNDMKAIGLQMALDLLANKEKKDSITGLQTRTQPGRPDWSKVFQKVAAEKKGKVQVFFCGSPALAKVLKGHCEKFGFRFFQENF
SMILES,composite z-score [1],z-score [2],z-score [3],z-score [4],z-score [5],composite z-score [6],composite z-score [7],composite z-score (Torsin-1A (Homo sapiens) [8]),composite z-score (Torsin-1A (Homo sapiens) [9]),composite z-score [10],z-score [11],composite z-score [12],z-score [13],z-score [14],z-score [15],z-score [16],z-score [17],z-score [18],z-score [19],z-score [20]
CC(CO)N1C(=O)[C@@H]2[C@H]3C(=O)OCC=C[C@H]3OC23C=CCN(c2ccc(Cl)cc2)C(=O)[C@@H]13 (stereo not given in full),-0.691,0.359 (inactive),2.78 (inactive),0.866 (inactive),0.154 (inactive),-2.13,-0.26,-2.73,-2.95,-0.721,0.458 (inactive),-0.283,-0.499 (inactive),-0.219 (inactive),0.639 (inactive),0.0119 (inactive),-0.172,0.8 (inactive),0.28 (inactive),1.34
CN(C)C(=O)[C@@]1(Cc2ccccc2N=[N+]=[N-])N=C(c2ccc(OCCCO)cc2)O[C@H]1c1ccccc1,0.797,-4.41 (inactive),-1.63 (inactive),0.872 (inactive),0.361 (inactive),1.84,0.841,0.106,0.401,-0.361,-0.369 (inactive),0.465,25.7 (active),12.4 (active),2.85 (inactive),1.94 (inactive),-0.482,-3.93 (inactive),0.711 (inactive),-2.45
C[C@]1(C(=O)O)c2ccccc2C(=O)N(Cc2ccc(OC(F)(F)F)cc2)[C@H]1c1ccc(CO)cc1,0.386,-0.17 (inactive),-0.526 (inactive),0.118 (inactive),-0.48 (inactive),-0.129,0.053,0.45,0.522,-0.261,0.026 (inactive),0.227,3.93 (inactive),0.789 (inactive),0.503 (inactive),0.18 (inactive),-0.115,0.948 (inactive),0.41 (inactive),-0.52
COCC(=C=CC[C@@H](O)c1ccc(OCCO)cc1)CCO,0.0576,-0.258 (inactive),-0.934 (inactive),0.0986 (inactive),-0.482 (inactive),-0.471,-0.0762,0.995,0.966,1.59,1.15 (inactive),0.0391,6.19 (inactive),0.492 (inactive),1.32 (inactive),0.381 (inactive),0.357,-2.03 (inactive),-0.406 (inactive),-0.727
COCCCNC(=O)[C@@]1(Sc2ccc(C)cc2)CC(=O)N(Cc2ccccc2Cl)[C@@H]1c1ccc(CO)cc1I,-0.509,-1.35 (inactive),0.241 (inactive),-0.168 (inactive),1.68 (inactive),-0.768,-0.128,-1.03,-0.213,-0.519,-0.192 (inactive),0.0004,3.44 (inactive),0.325 (inactive),-0.575 (inactive),0.181 (inactive),-0.487,1.52 (inactive),-1.12 (inactive),2.08
COc1ccc([Si](C)(C)[C@H]2[C@H](CCO)O[C@@]3(C(=O)N(Cc4ccccc4)c4ccc(N5C(=O)c6ccccc6Oc6ccccc65)cc43)[C@@H]2C)cc1,0.147,-6.59 (inactive),-0.0823 (inactive),0.324 (inactive),-0.328 (inactive),-0.069,-0.128,-0.218,0.102,0.534,0.503 (inactive),0.121,3.46 (inactive),1.45 (inactive),0.354 (inactive),1.19 (inactive),0.314,-1.35 (inactive),1.42 (inactive),0.269
CCN(CC)c1ccc(N2CC=CC34O[C@@H]5C=CCCOC(=O)C5[C@H]3C(=O)N(CCO)[C@@H]4C2=O)cc1 (stereo not given in full),-0.546,-0.055 (inactive),-0.167 (inactive),0.191 (inactive),0.0371 (inactive),-1.02,-0.163,-0.894,-1.42,-0.0352,0.286 (inactive),-0.155,1.03 (inactive),0.537 (inactive),0.836 (inactive),0.159 (inactive),-0.616,0.697 (inactive),-0.513 (inactive),1.11
COc1ccc(CCNC(=O)[C@@]2(Cc3ccccc3I)c3ccccc3C(=O)N(Cc3ccccc3Cl)[C@H]2c2ccc(CO)cc2)cc1,0.0402,-2.74 (inactive),-0.144 (inactive),0.0387 (inactive),0.752 (inactive),-0.555,0.502,-0.36,0.397,0.527,-1.2 (inactive),0.893,4.53 (inactive),1.52 (inactive),1.55 (inactive),0.473 (inactive),0.0403,0.898 (inactive),0.183 (inactive),1.39
COC(=O)C1N=C(c2ccc(OCCCO)cc2)N(c2ccccc2)O1 (stereo not given),0.924,0.255 (inactive),-0.787 (inactive),0.353 (inactive),0.0512 (inactive),0.562,0.308,0.654,0.328,0.664,0.336 (inactive),0.103,24.9 (active),7.38 (inactive),1.02 (inactive),1.04 (inactive),0.417,0.943 (inactive),0.392 (inactive),-0.0493
